Only a selection was taken, and hits are over-represented in it overall.
Eya2 inh: inhibitors of human Eya2 phosphatase activity | O00167 | recombinant Eya2, OMFP fluorescence dephosphorylation (OMFP is methylfluorescein phosphate) | Potency, µM (doses to about 76.9 µM), for the others: at the top dose activity, negative = inhibition, usual class: inhibitors | 330,000 compounds, 0.006% hits | AID 488837; note: % is set by controls: 0 for no effect and ±100 for the full control effect
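Eya2 protein (added as 0.2 uM solution) was preincubated with compound for 10 min at ambient temperature in 50 mM HEPES pH 7.5, 50 mM NaCl, 5 uM MgCl2, 0.05% BSA, 1 mM DTT. OMFP (added at 50 uM) then reacted 10 min; fluorescence read at 485/525 nm.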
USP2a block: blocks human ubiquitin-specific protease USP2a | O75604 | USP2 core, Ub-CHOP2 coupled fluorogenic reporter, 485/531 | Potency, µM (highest dose often 38.3 µM), without a hit: at the top dose activity change, negative = inhibition, usual class: inhibitors | 330,000 compounds, 0.01% hits | AID 463254;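 note: plate controls were DMSO wells for no effect and full inhibition by NEM control for full effect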
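Cell-free coupled assay: 10nM USP2 core preincubated 30min RT with compound in Tris-HCl pH 8.0/CaCl2/CHAPS buffer, then 25nM Ub-CHOP2 and 25nM reporter substrate; fluorescence (Ex 485/Em 531) read after 60min RT, normalized to NEM inhibition, concentration-response curves fitted.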
ClpP mod: qHTS Assay for Activators of ClpP | ATP-dependent Clp protease proteolytic subunit (Bacillus subtilis (strain 168)), P80244 | Potency, µM (series often up to 57.5 µM), for the others: top-dose activity change, negative = active | purified B. subtilis ClpP, FRET peptide cleavage, 20 min | AID 651965, 2013 | 340,000 compounds, 1.9% hits; active = well fitted falling curve with a large enough effect; inconclusive = small, poorly fitted or top-dose-only effect; inactive = no such curve, though single readings can be large or run the other way; note: the source files actives as falling curves though it sought activators and does not explain the sign; nearly all actives have a fitted effect of over 65% in size
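Purified B. subtilis ClpP, 10 microg/mL final in Tris/HCl pH8 with KCl, BSA, glycerol and Tween-20, cleaved an Abz/nitrotyrosine-quenched decapeptide. Fluorescence (ex 320, em 430) was read at 0 and 20 min at room temperature. Delta was normalized to 5.8 microM ADEP and DMSO/no-enzyme controls.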
GALK inhibitor: inhibitors of human galactokinase; Potency, µM (series often up to 57.5 µM), for the others: top-dose activity change, negative = inhibition, most hits filed as inhibitors; 270,000 compounds, 0.007% hits; Purified GALK, Kinase-Glo residual ATP luminescence; P51570; note: % is set by controls: 0 for no effect and ±100 for the full control effect
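Kinase-Glo Plus luminescence measured ATP left after a 1 h room-temperature reaction. The reaction used 5 nM GALK, 100 uM galactose and 35 uM ATP at pH 8.0 (20 mM HEPES, 5 mM MgCl2, 60 mM NaCl, 1 mM DTT, 0.01% BSA).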
* = called active by the depositor; ? = inconclusive; . = not tested or not shown. Unless noted, calls come from the whole dose curve; as a rule, active = well fitted inhibition curve with a large enough effect; inconclusive = small, poorly fitted or top-dose-only effect, or effect the other way; inactive = flat fitted curve, though single readings scatter. Potency is the fitted concentration of half-maximal effect.

SMILES	Eya2 inh	USP2a block	ClpP mod	GALK inhibitor
CCOc1ccc(S(=O)(=O)N(CC(=O)Nc2ccc3c(c2)OCO3)c2ccccc2)cc1	.	.	2%	.
O=C(O)CCNC(=O)COc1ccc2c3c(c(=O)oc2c1)CCCC3	-26%	-2%	4%	.
O=C(NCCC1CCCCN1S(=O)(=O)c1ccccc1)C(=O)NCc1ccccc1F (stereo not given)	6%	-1%	1%	.
COc1cccc(-c2sc3ccc(OC)cc3c2-c2ccc(OCCN3CCCC3)cc2)c1	-15%	-5%	?	.
O=C(Cn1c(-c2cccs2)cc2ccccc21)N1CCN(c2ccc(F)cc2)CC1	.	.	35µM*	.
Cc1ccc2cc(C#N)c(NCc3ccco3)nc2c1	-37%	-5%	25µM*	-3%
O=C(CSc1nc2ccccc2s1)N1N=C(c2cccs2)CC1c1ccc(F)cc1 (stereo not given)	-5%	1%	28µM*	2%
CN(C)c1ccc(-c2noc(C3CCN(S(=O)(=O)c4ccc(C(=O)O)cc4)CC3)n2)cc1	.	.	-5%	.
COc1cccc(-c2nn(C)c3sc(C(=O)NCCc4cccc(C)c4)cc23)c1	.	.	4%	.
Cc1ccc2[nH]c3c(NCc4ccco4)ncnc3c2c1	14%	2%	18µM*	-2%
CC(c1ccccc1)N1C(=O)c2ccccc2C1(O)Cc1ccccc1 (stereo not given)	2%	-4%	.	-1%
C/C(=C\C(=S)Nc1ccccc1)Nc1ccc2ccccc2c1	-2%	-3%	35µM*	.
CCCN=C1NC(=O)C(CC(=O)NCCc2ccccc2)S1 (stereo not given)	-5%	4%	.	-1%
Cc1cccc(C(=O)NCC(=O)N2CCN(c3ccccn3)CC2)c1	-20%	5%	28µM*	.
CC1(C)Cc2ccccc2C(NNC(=O)c2cccnc2)=N1	-2%	1%	18µM*	1%
O=C(COc1cccc2ccccc12)N/N=C/c1ccc(Sc2nc3ccccc3s2)o1	-3%	0%	-7%	1%
CCc1nnc(NC(=O)C23CC4CC(CC(C4)C2)C3)s1	-10%	2%	-2%	8%
CCOC(=O)COc1ccc2c(c1)C(=O)CC1(CCCCC1)O2	-7%	-1%	28µM*	2%
COc1ccc(NC(=O)NN(C(=O)c2ccccc2)C(C)(C)C)cc1	-1%	-1%	25µM*	0%
Cc1ccc(-c2nnc(SCC(=O)NC3CC3)o2)cc1	7%	3%	.	6%
COc1ccccc1N1CCN(/N=C/c2cc(OC)c(O)c(OC)c2)CC1	3%	2%	-3%	0%
NC1(c2ccc(-c3nc4ccn5c(=O)[nH]nc5c4cc3-c3ccccc3)cc2)CCC1	.	.	5%	.
CC1CN(S(=O)(=O)c2cc(C(=O)N(CCc3ccccc3)Cc3ccccc3)ccc2Cl)CC(C)O1 (stereo not given)	9%	-4%	-1%	.
O=C(O)c1ccc(CN(c2ccccn2)S(=O)(=O)c2ccccc2)cc1	-6%	0%	28µM*	4%
CCCC(=O)Nc1cccc(-c2nc3cc(C)c(C)cc3o2)c1	10%	4%	22µM*	3%
SMILES	Eya2 inh	USP2a block	ClpP mod	GALK inhibitor
CCOC(=O)COc1c(OC)cc(Cl)cc1C1Nc2ccccc2C(=O)N1c1ccc(F)cc1 (stereo not given)	14%	-10%	32µM*	-1%
CCOC(=O)c1[nH]c2ccc(C)cc2c1N	-5%	3%	25µM*	0%
O=C(Nc1ccccn1)c1cc2ccccc2o1	10%	2%	0%	10%
NC(=O)COc1ccc(/C=N\NC(=O)c2ccc(-c3ccccc3)cc2)cc1	-8%	2%	10µM*	-5%
O=C(Nc1ccccc1Cc1ccccc1)c1oc2ccccc2c1COc1ccccc1	-1%	4%	28µM*	2%
CCOC(=O)c1ccc(NC(=O)CCS(=O)(=O)c2ccc(Br)s2)cc1	-10%	0%	32µM*	-1%
CC1CC2(CCCCC2)Nc2c1ccc1ccccc21 (stereo not given)	7%	4%	18µM*	-2%
Cc1ccc(-c2nnn(Cc3nc(N)nc(N4CCOCC4)n3)n2)cc1	-3%	-1%	0%	-1%
O=C(CSc1ccccc1)N1CCN(c2ccccn2)CC1	10%	3%	.	-3%
CCCCCCC(=O)Nc1c2c(nc3ccccc13)N(C)CC2	.	.	28µM*	0%

Screening results (PubChem)
